Measured values: PubChem BioAssay AID493232 (The Scripps Research Institute Molecular Screening Center, 2011)
The campaign covered roughly 1,800 compounds. About 860 (48%) were called active. Rule as the data show it: active = inhibition above about 17%; inactive = the rest. So high a share suggests a set chosen from earlier hits. These entries were drawn from the full list.

Assay: signal inhibition in parental CHO-K1 cells, counter-screen for OX1R antagonist project, cell-based, HTRF (AID 493232);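 also: 0% = agonist challenge with vehicle and 100% = vehicle alone without agonist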
Settings: HTRF counterscreen, at 6.6 µM, stronger effect = higher value

Structure (SMILES)	inhibition
Cn1cnnc1Sc1ccc(S(C)(=O)=O)cc1[N+](=O)[O-]	50.5% (active)
Cc1oc2c(c1C(=O)N1CCOCC1)C(=O)c1ccccc1C2=O	104% (active)
COCCNC(=O)Nc1ccc2nc(-c3ccco3)c(-c3ccco3)nc2c1	48.3% (active)
Cc1ccc2c(c1)nnc1nnc(SCC(=O)O)n12	113% (active)
CC(C)(C)NC(=O)Cn1cnc2cc([N+](=O)[O-])ccc2c1=O	73.7% (active)
COc1cccc(/C=N/NC(=O)c2[nH]nc3c2CCc2ccccc2-3)c1O	-15.5% (inactive)
O=C(N/N=C/c1c(Cl)[nH]c2ccccc12)c1sc2ccccc2c1Cl	16% (inactive)
Cc1ccccc1S(=O)(=O)N1[C@@H](c2cccc(Cl)c2)C(C(=O)O)=CC[C@H]1c1ccc(Cl)cc1	12.8% (inactive)
COc1ccc2oc(=O)c(C(=O)NCc3ccccn3)cc2c1	47.5% (active)
COCCCNC(=S)NC(=O)c1ccc([N+](=O)[O-])cc1	29.9% (active)
CN(C(=O)CSc1nnc(-c2n[nH]c3ccccc23)o1)c1ccccc1	-4.39% (inactive)
COc1cc2ccccc2cc1C(=O)Nc1ccc(N2CCOCC2)cc1	16.2% (inactive)
Cc1ccc(Nc2nc(CSc3nnnn3-c3ccccc3)cc(=O)[nH]2)cc1	1.23% (inactive)
Cc1cc(C(=O)NC2CCCc3c2cnn3-c2cccc(C)c2C)c(C)o1 (stereo unspecified)	9.36% (inactive)
Cc1cc(=O)oc(C)c1C(=O)NCCN(C)Cc1ccccc1	4.29% (inactive)
Nc1nc(COC(=O)CCC(=O)c2ccc(Cl)cc2)nc(Nc2ccccc2)n1	-0.94% (inactive)
O=C(c1ccncc1)c1ccc([N+](=O)[O-])cc1	68.8% (active)
Cc1cc(C)cc(NC(=O)C2CCCN2S(=O)(=O)c2cccc3cccnc23)c1 (stereo unspecified)	-5.63% (inactive)
CCn1c(SCC(=O)c2ccc3ccccc3c2)nnc1-c1cccs1	7.75% (inactive)
O=C(Nc1ccc2sc3ccccc3c(=O)c2c1)c1ccccc1Cl	-3.67% (inactive)
CC(=O)Nc1ccc(Nc2c([N+](=O)[O-])cc(S(C)(=O)=O)cc2[N+](=O)[O-])cc1	71% (active)
COc1ccc2sc(-c3ccc(N(C)C)cc3)c(C#CCO)c2c1	14.2% (inactive)

Structure (SMILES)	inhibition
CCC(=O)N(C)C(c1ccccc1Cl)c1nnnn1-c1c(C)cccc1C (stereo unspecified)	0.65% (inactive)
O=C(/C=C/c1ccco1)Nc1cccc(-c2nc3ccccc3[nH]2)c1	20.4% (active)
O=C(Nc1nnc(-c2ccccc2)o1)c1cc(-c2cccs2)nc2ccccc12	-1.4% (inactive)
COc1ccccc1N1CC(C(=O)Nc2ccc(S(=O)(=O)N3CCOCC3)cc2)CC1=O (stereo unspecified)	8.11% (inactive)
O=C(N/N=C/c1sc(N2CCCCC2)nc1-c1cccs1)c1cccnc1	6.55% (inactive)
COC(=O)CNC(=O)c1ccc2c(c1)S(=O)(=O)c1ccccc1C2=O	70.6% (active)
O=C(Nc1cccc2cccnc12)c1cccc(N2C(=O)CCC2=O)c1	8.23% (inactive)
Nc1nc(-c2sc3nc4c(cc3c2N)CCCC4)nc(N2CCOCC2)n1	16.2% (inactive)
C[n+]1ccccc1C1CCCC/C1=N\Nc1ccc([N+](=O)[O-])cc1[N+](=O)[O-] (stereo unspecified)	9.46% (inactive)
COc1cc(C(=S)N2CCOCC2)cc(OC)c1OC(=O)c1ccc([N+](=O)[O-])cc1[N+](=O)[O-]	8.29% (inactive)
O=C(Nc1ccccc1Cl)/C(Cl)=C(\Cl)S(=O)c1ccccc1 (stereo unspecified)	-27.6% (inactive)
COc1cccc(/C=C/c2ccc3ccccc3n2)c1OC(C)=O	11.5% (inactive)
COc1ccc(CCNC(=O)/C(C#N)=C2\N=C(NC(=O)c3cccs3)c3ccccc32)cc1	24% (active)
Cc1c(/C=N\NC(=O)c2cc3ccccc3o2)c2ccccc2n1C	12.8% (inactive)
Cc1cccc(NC(=O)Nc2cccc(Oc3c(F)c(F)c(F)c(F)c3F)c2)c1	14.7% (inactive)
Cn1c(N)c(C(=O)COC(=O)c2ccc3ccccc3c2)c(=O)n(C)c1=O	9.11% (inactive)
Cc1cc(-c2ccc(C)c(S(=O)(=O)NC(C)Cc3ccco3)c2)on1 (stereo unspecified)	-2.9% (inactive)
CC(C)CC[n+]1ccn(C2=C([O-])c3ccccc3C(=O)/C2=N\S(=O)(=O)c2ccccc2)c1	100% (active)
COc1ccc(CCn2c(NCCCN3CCOCC3)nc3c2c(=O)[nH]c(=O)n3C)cc1	-0.46% (inactive)
O=C(O)CCC(=O)Nc1nc2ccc([N+](=O)[O-])cc2s1	47.7% (active)
CCOc1cc(/C=C(\C#N)c2nc(-c3cccs3)c(NC(C)=O)s2)ccc1O	2.21% (inactive)
COc1cccc(C(=O)NC(=O)Nc2nc(C)cc(C(F)(F)F)n2)c1	0.24% (inactive)

Structure (SMILES)	inhibition
CN1CCN(/N=C/c2ccc(-c3ccc([N+](=O)[O-])cc3)o2)CC1	34% (active)
O=C(Nc1nnc(C2=COCCO2)o1)c1ccc([N+](=O)[O-])s1	52.2% (active)
COC(=O)c1sccc1NC(=O)CSc1ccccc1NS(=O)(=O)c1cc(Cl)ccc1Cl	12.9% (inactive)
CCn1c(=N)c(C(=O)NCCCOC)cc2c(=O)n3cccc(C)c3nc21	83.9% (active)
Nc1ccc2nc3c(=O)[nH]c(=S)[nH]c3nc2c1	77% (active)
N#Cc1nc(-c2cccc3ccccc23)oc1N	-17.8% (inactive)
COc1cccc(/C=N/Nc2cc(C)nc(-c3ccccc3O)n2)c1O	15.3% (inactive)
Cc1cccc(NS(=O)(=O)c2cccc(C(=O)NNC(=O)c3ccccc3O)c2)c1	4.72% (inactive)
COc1ccc(S(=O)(=O)NC(C)c2ccccc2)cc1C(=O)N1CCCCC1 (stereo unspecified)	-4.56% (inactive)
COC(=O)N/N=C/c1c[n+]([O-])c2ccccc2[n+]1[O-]	97.3% (active)
C/C(N)=C(/C#N)C(=O)COC(=O)c1cc(-c2ccc(C)cc2)nc2ccccc12	6.3% (inactive)
CC(=O)N/N=C/c1cc2c(cc1[N+](=O)[O-])OCO2	60.3% (active)
O=C(NC(Cc1c[nH]c2ccccc12)C(=O)N/N=C/c1ccc(Br)cc1)c1cccs1 (stereo unspecified)	3.77% (inactive)
COc1cc(OC)c(NC(=O)c2ccc(Br)o2)cc1Cl	8.45% (inactive)
c1ccc(-c2nc(NCc3ccco3)c3ccccc3n2)cc1	8.16% (inactive)
N#CC(=C1SC=CS1)c1nc(-c2ccccc2)cs1	14.8% (inactive)
O=C(Oc1ccccc1C(=S)N1CCCCC1)c1cc([N+](=O)[O-])cc([N+](=O)[O-])c1	56.2% (active)
COc1ccc(N2CC(C(=O)NCCN3C(=O)S/C(=C\c4cccnc4)C3=O)CC2=O)c(OC)c1 (stereo unspecified)	56.9% (active)
O=C(OC1CCOC1=O)c1ccc(-c2nc3ccccc3s2)s1 (stereo unspecified)	28.1% (active)
CCOc1ccc(/C=C/C(=O)OCC(=O)c2ccccc2OC)cc1OC	7.57% (inactive)
CSCCC(NC(=O)c1cc([N+](=O)[O-])cc([N+](=O)[O-])c1)c1nc2ccccc2[nH]1 (stereo unspecified)	24.7% (active)
CC(C)(C)NC(=O)CN(C(=O)c1csnn1)c1ccccc1-c1ccccc1	1.93% (inactive)

Structure (SMILES)	inhibition
COc1ccc(N(C)C(=O)CCS(=O)(=O)c2cccc3nsnc23)cc1	56% (active)
Cc1ccc([C@@H]2CC=C(C(=O)O)[C@H](c3cccc(Cl)c3)N2S(=O)(=O)c2ccc(C)cc2)cc1	4.59% (inactive)
CC(=O)Oc1ccc(C(C)=O)c2c1OCCO2	0.1% (inactive)
S=c1[nH]nc(-c2cc(-c3ccccc3)n[nH]2)n1/N=C/c1c2ccccc2cc2ccccc12	6.53% (inactive)
N#C/C(=C1\CCCN1)c1nc(-c2ccccc2)cs1	10.3% (inactive)
Cc1cccn2c(=O)c3cc(C#N)c(=NC(=O)c4cccnc4)n(CC4CCCO4)c3nc12 (stereo unspecified)	46.1% (active)
CC(NC(=O)c1cccc2ccccc12)c1ccc2c(c1)CCCC2 (stereo unspecified)	9.37% (inactive)
COc1ccc2[nH]c(=O)c(CNc3ccc(C)c(C)c3)cc2c1	33.7% (active)
O=C(NCc1ccco1)C1CCCN(S(=O)(=O)c2cccc3nonc23)C1 (stereo unspecified)	19.7% (active)
O=C(Cc1ccccc1)N1CCN(S(=O)(=O)c2ccc([N+](=O)[O-])cc2)CC1	28.9% (active)
Nc1[nH][nH]c(=O)c1N=Nc1ccc2c(c1)OCO2	52.9% (active)
CCOc1ccc(CCNC(=O)C(CC)n2nc(C)n3c(cc4sccc43)c2=O)cc1OCC (stereo unspecified)	7.91% (inactive)
O=C(CN1C(=O)c2cccc3cccc(c23)C1=O)N1CCCCC1	50% (active)
C=CCn1c(SCC(=O)Nc2nc3ccccc3s2)nnc1-c1ccccc1O	-0.28% (inactive)
NS(=O)(=O)c1ccc(CCNC(=O)c2ccc([N+](=O)[O-])cc2[N+](=O)[O-])cc1	76.4% (active)
CCn1c(C)nc2c1C(=O)c1ccccc1C2=O	97.1% (active)
CCn1c(O)c(N=NC2=NC(=O)CS2)c2cc(C)ccc21	21.8% (active)
CC(=O)c1cccc(NC(=O)C2CCCN2S(=O)(=O)c2cccc3nsnc23)c1 (stereo unspecified)	33% (active)
COc1cccc(N=c2oc3c(C)ncc(CO)c3cc2C(N)=O)c1	51.5% (active)
CCOc1ccc(NC(=O)CCS(=O)(=O)c2cccc3nsnc23)cc1	35.3% (active)
